Assay outcomes (PubChem)
NPC1 prom act = NPC1 promoter activation; Huh7 NPC1 promoter luciferase reporter, 24 h; AID 485313; Potency, µM (top dose mostly 9.22 µM), inactives show at the highest dose activation, hits mostly activators; 320,000 compounds, 2.4% hits; further: % of control where 0% means no effect; nearly all actives have a fitted effect of over 60% in size
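NPC1 promoter–luciferase Huh7 cells; 24 h compound; luminescence.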
SMN2 splice enh = SMN2 splice variant enhancement. HEK293 SMN2-luciferase splicing reporter, luminescence, 30-36 h. Potency, µM (series often up to 46.1 µM), for the others: at the top dose activity change, positive = activation, hits mostly activators. 210,000 compounds, 2.8% hits; further: % of control where 0% means no effect; nearly all actives have a fitted effect of over 55% in size
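qHTS luciferase splicing reporter: luminescence rises when SMN2 exon 7 is included in transfected HEK293 cells. Compound exposure lasted 30-36 h at 37C, with 4.5 mM final sodium butyrate as control, followed by a ONE-Glo read.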
Rab9 promoter act = activators of Rab9 promoter; Huh7 Rab9 promoter-luciferase reporter, luminescence, 24 h; Potency, µM (doses to about 9.22 µM), for the others: top-dose activation, negative = inhibition, actives largely listed as activators; 320,000 compounds, 2.8% hits; further: % of control where 0% means no effect; nearly all actives have a fitted effect of over 60% in size
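Measured in stably transfected Huh7 cells bearing a Rab9 promoter–luciferase construct: 24 h compound treatment at 37 °C, followed by luminescence detection.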
FLuc modulator = inhibits or activates purified firefly luciferase, miR-21 counter-screen; AID 588342; Potency, µM (highest dose often 57.5 µM), without a hit: at the top dose activity change, negative = inhibition, hits mostly inhibitors; purified FLuc, Km substrates, luminescence inhibition; 360,000 compounds, 6.9% hits;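 further: plate controls were vehicle for no effect and reference inhibitor for full effect; nearly all actives have a fitted effect of over 55% in size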
Target sequence (P08659 whole entry, looked up): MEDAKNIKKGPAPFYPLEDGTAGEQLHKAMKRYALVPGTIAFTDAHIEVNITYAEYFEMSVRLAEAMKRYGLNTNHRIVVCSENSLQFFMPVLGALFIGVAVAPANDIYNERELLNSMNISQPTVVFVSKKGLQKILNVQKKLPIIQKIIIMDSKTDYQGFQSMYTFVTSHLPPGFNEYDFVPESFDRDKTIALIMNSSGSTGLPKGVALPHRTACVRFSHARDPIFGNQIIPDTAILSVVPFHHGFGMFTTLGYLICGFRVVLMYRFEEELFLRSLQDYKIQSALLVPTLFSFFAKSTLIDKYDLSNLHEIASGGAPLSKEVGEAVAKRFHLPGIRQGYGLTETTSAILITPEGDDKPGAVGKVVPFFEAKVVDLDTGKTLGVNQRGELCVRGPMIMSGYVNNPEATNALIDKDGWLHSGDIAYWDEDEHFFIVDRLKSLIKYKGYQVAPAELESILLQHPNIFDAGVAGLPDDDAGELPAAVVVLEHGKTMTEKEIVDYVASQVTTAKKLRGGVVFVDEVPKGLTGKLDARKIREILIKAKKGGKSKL
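Purified P. pyralis luciferase (10nM final) with 10uM D-luciferin and 10uM ATP (Km levels) in 50mM Tris acetate pH 7.5, 10mM Mg acetate, 0.01% Tween-20, 0.05% BSA; qHTS 6-point titration, ~60 µM downward; luminescence read.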
ELG1 genotox = inducers of genotoxicity in HEK293T ELG1-luciferase cells | HEK293T ELG1-luciferase reporter, luminescence, 16 h | Potency, µM (doses to about 46 µM), without a hit: at the highest dose activity change, positive = activation, hits mostly activators | 330,000 compounds, 1.3% hits; further: % of control where 0% means no effect; nearly all actives have a fitted effect of over 60% in size
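After overnight (16 hr) compound treatment at 37 °C, ELG1-luciferase HEK293T cells were lysed with ONE-Glo; luminescence quantified 30 min later at room temperature.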
* = called active by the depositor; u = inconclusive; x = no result shown; [ ] = remark or other dose. Rows were chosen to be rich in hits. Some 7.4% of all compounds tested hit in one or more screens of this group. The call rests on the fitted dose curve; in most records, active means well fitted curve in the direction sought with a large enough effect; inconclusive means small, poorly fitted or top-dose-only effect, or another doubt; inactive means no such curve, though single readings can be large; an effect the other way counts as inactive or inconclusive. Potency means the concentration at half of the fitted maximal effect.

SMILES	NPC1 prom act	SMN2 splice enh	Rab9 promoter act	FLuc modulator	ELG1 genotox
CCOC(=O)N1CCC(NC(=O)c2cnn(-c3ccc(C)cc3)c2-n2cccc2)CC1	x	x	x	-11%	x
COC(=O)[C@@H](NC(=O)N1CCc2nc(-c3ccccc3)c3c(c2C1)CO[C@@H](C)C3)C(C)C	x	4%[9.22 µM]	x	x	x
COc1ccccc1-c1cc(C(=O)Nc2cccnc2)no1	u	27%	25%	6.7µM*	18µM*
CCOc1ccc(-c2cc(CCCC(=O)NCCc3ccc(OC)c(OC)c3)no2)cc1	x	-62%	x	11µM*	x
Cc1ccc(NC(=O)c2ccc(OC(=O)COc3cccc(Cl)c3)cc2)cc1	2.8µM*	25µM*	2.8µM*	u	u
CC(=O)c1ccc(N/C=C\C(=O)c2ccc(C)cc2)cc1	2.5µM*	16µM*	4µM*	1.9µM*	8.2µM*
Nc1nc(SCc2ccccc2)[nH]c(=O)c1-c1ccccc1	u	13µM*	u	19µM*	12µM*
COc1ccc(N2CCN(C(=O)CNC(=O)c3nn(-c4ccc(OC)cc4)c(=O)c4ccccc34)CC2)cc1	-1%	x	8%	u	-19%
O=C(Nc1ccc2c(c1)Cc1ccccc1-2)c1cccnc1	u	x	3.2µM*	6.7µM*	-1%
CC(C)(C)c1ccc(C(=O)NCCCNC(=O)c2cccnc2)cc1	25%	x	u	17µM*	21%
c1ccc(C(c2ccccc2)N2CC[C@@]3(CCCNC3)C2)cc1	x	-23%	x	x	x
CCCC(=O)N/C(N)=N/c1nc2ccccc2o1	0.89µM*	x	0.71µM*	6.7µM*	u
CCc1ccc(NC(=O)N(Cc2c[nH]c3ccccc23)C2CCCCC2)cc1	x	9%	x	-2%	x
O=C(CSc1nccn1Cc1ccccc1)NC1CCCC1	0%	x	-6%	3%	6%
O=C(Nc1nc2c(Br)cc(Br)cc2c(=O)s1)c1ccco1	-9%	x	-4%	-5%	2%
Cn1c(C(=O)Nc2ccc3c(c2)OCCO3)cc2sccc21	1.3µM*	7.1µM*	1.1µM*	1.1µM*	2.1µM*
c1ccc2oc(-c3ccc4nc[nH]c4c3)nc2c1	2.5µM*	13µM*	1.6µM*	3.4µM*	21µM*
CCCc1cc(=O)n2nc(N3CCC(C(=O)Nc4cccc(C(C)=O)c4)CC3)sc2n1	-2%	x	-3%	-2%	7%
O=C(Nc1ccc(N2CCOCC2)c(Cl)c1)c1ccc(F)cc1	u	11µM*	2.5µM*	13µM*	2%
CC(=O)Nc1cccc(N(C)S(C)(=O)=O)c1	-1%	8%	-4%	-3%	0%
COc1ccc(N=Nc2n(C)c3ccccc3[n+]2C)cc1	0.71µM*	x	u	0.076µM*	0.92µM*
Cc1cc(NC(=O)CSc2ccc(-c3nc4cc(C)c(C)cc4[nH]3)cn2)no1	2µM*	-26%	0.45µM*	0.19µM*	u
O=C1OC(Nc2nc3ccccc3s2)c2ccccc21 (stereo not drawn)	-4%	-16%	7%	11µM*	0%
CCOc1ccc(-c2cc(N3C(=O)Nc4ccccc4N3O)n[nH]2)cc1	-2%	4%	-3%	6.7µM*	-3%
O=C(Nc1ncc([N+](=O)[O-])s1)c1ccco1	1.6µM*	x	1.1µM*	11µM*	2.6µM*
SMILES	NPC1 prom act	SMN2 splice enh	Rab9 promoter act	FLuc modulator	ELG1 genotox
O=C1c2ccc(-c3ccc4c(c3)C(=O)N(CCO)C4=O)cc2C(=O)N1CCO	4%	x	0%	u	-1%
Cc1cccc(NC(=S)NNC(=O)c2ccc3c(c2)OCO3)c1	u	13µM*	1.8µM*	4.8µM*	u
COc1ccc(N2CCN(C(=O)Cc3ccc(Cl)cc3)CC2)cc1	-5%	x	15%	-1%	-3%
Cc1cc(Cl)ccc1OCC(=O)NCc1ccncc1	-4%	-31%	-4%	-8%	1%
COC(=O)Cc1[nH]n(-c2nc3ccccc3s2)c(=O)c1C(C)=O	11%	-19%	15%	9.5µM*	u
Cc1ccc(C(=O)Nc2nc(C)c(C(=O)N(C)C)s2)o1	29%	x	u	u	u
CNC(=S)N/N=C/C1=CCC2CC1C2(C)C (stereo not drawn)	-2%	9%	-5%	9%	0%
COc1ccc(NC(=O)Nc2cccc([N+](=O)[O-])c2)cc1Cl	1%	-7%	16%	21µM*	-2%
COc1cc(/C=C2\N=C(c3ccccc3)OC2=O)ccc1OC(C)=O	23%	x	2%	15µM*	0%
COc1ccc(NC(=O)CSc2nccn2Cc2ccco2)cc1	2.5µM*	x	3.5µM*	24µM*	16µM*
COc1ccc(Cl)cc1NC(=S)NCc1ccco1	-2%	16%	0%	4%	-6%
COc1ccc(-c2ccc(SCC(=O)N3CCOCC3)nn2)cc1OC	22%	-22%	4%	15µM*	u
NC(=O)c1c(NC(=O)c2noc3c2CCCC3)sc2c1CCCC2	x	14µM*	x	u	x
COc1ccc(C(=O)Nc2nnc(SCC(=O)NC3CCCC3)s2)c(OC)c1	0.1µM*	x	0.1µM*	0.54µM*	2.9µM*
COc1ccccc1OCCNC(=O)C1CC(=O)N(c2cccc(SC)c2)C1 (stereo not drawn)	-1%	x	-2%	-1%	1%
O=C(CSc1ncccc1-c1nc2ccccc2[nH]1)N1CCc2ccccc21	u	-38%	2.8µM*	7.6µM*	u
O=C(COC(=O)/C=C/c1ccccc1Cl)Nc1cccnc1Cl	x	x	x	x	-1%
COc1ccccc1-c1nnc(Sc2nc([N+](=O)[O-])nn2C)o1	-4%	-68%	1%	0%	-20%
Cc1ccc(NC(=O)c2ccc(C(C)(C)C)cc2)cc1[N+](=O)[O-]	u	15%	u	6µM*	u
O=C(CSc1nnc2ccccn12)Nc1ccc2c(c1)OCCO2	u	x	2.5µM*	u	u
COc1ccc2[nH]c(CN3CCC(CO)(CCOc4ccccc4)CC3)c(C)c2c1	-3%	x	-7%	0%	9%
O=C(NNC(=O)c1ccc(Cl)cc1Cl)c1ccncc1	2%	u	0%	13µM*	7%
O=C(N/N=C/c1cccc(Cl)c1)c1c(O)c2c([nH]c1=O)CCCC2	2.8µM*	x	2.5µM*	u	u
CCn1c2ccccc2c2c3ncc4cccn4c3ccc21	3.2µM*	x	u	3µM*	12%
Cc1nc2ccn(Cc3ccco3)c(=O)c2cc1C(=O)N1CCN(c2ccccc2F)CC1	x	x	x	-3%	x
Fc1ccc(NC(=S)Nc2cc(Cl)ccc2Cl)cc1	0%	-3%	4%	0%	-7%
O=C(NN=C1CCCCCC1)c1cc(-c2ccccc2)nc2ccccc12	-9%	13%	-4%	17µM*	2%
N#Cc1ccc(C(=O)Nc2nc3ccccc3[nH]2)cc1	1.8µM*	x	1.8µM*	2.4µM*	u
O=C(NC1CCCCCC1)C(=S)NCc1ccccc1	14%	25%	u	21µM*	14%
